The source of these data is PubChem BioAssay (EPA / NIEHS).

Assay [1] deals with Estrogen receptor beta (Homo sapiens) (UniProt Q92731). Put plainly: OT_ER_ERbERb_1440: Odyssey Thera (OT) 24-hour HEK293T Protein-Complementation Assay for Estrogen Receptor-beta/-beta Homodimer (AID 2283380).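 Note: scored as signal increase over DMSO baseline for both agonists and antagonists.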 A digest of the protocol: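 HEK293T cells stably expressing ER beta LBD (aa 310-547) homodimer fragment-complementation reporter, dosed 24 h. Cells formaldehyde-fixed, Draq5-stained; gain in nuclear (agonist) or nuclear plus cytoplasmic (antagonist) fluorescence versus DMSO read by laser scanning cytometry.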

The target in assay [2] is Bile acid receptor (Homo sapiens) (UniProt Q96RI1). In words: OT_FXR_FXRSRC1_0480: Odyssey Thera (OT) 8-hour HEK293T Protein-Complementation Assay for Farnesoid X receptor/SRC-1 Co-activator (AID 2283383). A digest of the protocol:
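HEK293T cells expressing FXR and SRC-1 fused to reporter fragments were dosed with compound for 8 h; fluorescence from the reconstituted reporter marked co-activator recruitment. Gain of signal was fitted against the DMSO baseline.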

Assay [3] shares this target. In words: OT_FXR_FXRSRC1_1440: Odyssey Thera (OT) 24-hour HEK293T Protein-Complementation Assay for Farnesoid X receptor/SRC-1 Co-activator (AID 2283384). A digest of the protocol: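 HEK293T cells were dosed with compound and read 24 h later by fluorescence intensity from protein-fragment complementation reporting FXR/SRC-1 co-activator interaction. Gain of signal was fitted relative to DMSO negative control as baseline.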

The target of assay [4] is Retinoic acid receptor RXR-alpha (Homo sapiens) (UniProt P19793). Put plainly: OT_NURR1_NURR1RXRa_0480: Odyssey Thera (OT) 8-hour HEK293T Protein Complementation Assay for Nurr1/retinoid X receptor (RXR) (AID 2283385). In outline:
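HEK293T cells expressing Nurr1 and RXRα fused to reporter fragments were dosed with compound for 8 hours. Complex formation was read as fluorescence intensity and analysed as gain of signal against DMSO as baseline.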

For assay [5] the target is unchanged. In words: OT_NURR1_NURR1RXRa_1440: Odyssey Thera (OT) 24-hour HEK293T Protein Complementation Assay for Nurr1/retinoid X receptor (RXR) (AID 2283386). In outline: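 HEK293T cells were dosed with compound and read 24 h later by fluorescence intensity in a protein-fragment complementation format, where Nurr1–RXRα interaction reconstitutes a split reporter. Activity was fitted as gain of signal relative to DMSO baseline.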

The nature of assay [6]: CEETOX_H295R_11DCORT: CeeTox H295R High-throughput Steroidogenesis Assay for 11-Deoxycortisol (11DCORT) (AID 2283432; active = hit-call score of the fitted dose curve at least 0.9, where 1 is the maximum; inactive = score below 0.9;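 for AC50: 11-deoxycortisol secreted into the medium measured by LC-MS/MS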). The following applies: actives raise or lower the signal. A digest of the protocol:
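H295R cells prestimulated 48 h with 10 uM forskolin, then exposed 48 h to chemical in 0.1% DMSO. 11-Deoxycortisol in medium quantified by HPLC-MS/MS after MTBE extraction; bidirectional fit versus DMSO. MTT viability read in same wells.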

Assay [7] is described as follows: CEETOX_H295R_OHPREG: CeeTox H295R High-throughput Steroidogenesis Assay for OH-Pregnenolone (OHPREG) (AID 2283434; active = hit-call score of the fitted dose curve at least 0.9, where 1 is the maximum; inactive = score below 0.9). The following applies: actives raise or lower the signal. In outline:
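H295R cells pre-stimulated 48 h with 10 uM forskolin, then exposed 48 h to chemical in 0.1% DMSO. 17alpha-hydroxypregnenolone in medium quantified by MTBE extraction and HPLC-MS/MS; bidirectional fit versus DMSO, viability checked by MTT.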

Assay [8] is described as follows: CEETOX_H295R_CORTIC: CeeTox H295R High-throughput Steroidogenesis Assay for Corticosterone (CORTIC) (AID 2283437; active = hit-call score of the fitted dose curve at least 0.9, where 1 is the maximum; inactive = score below 0.9;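 note: corticosterone secreted into medium quantified by mass spectrometry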). The following applies: actives raise or lower the signal. In outline:
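H295R adrenal cells prestimulated 48 hours with 10 uM forskolin, then exposed 48 hours to chemical in 0.1% DMSO. Corticosterone in medium measured by HPLC-MS/MS after MTBE extraction; MTT viability in the same wells; bidirectional fit versus DMSO.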

Assay [9] in a line: CEETOX_H295R_CORTISOL: CeeTox H295R High-throughput Steroidogenesis Assay for Cortisol (AID 2283438; active = hit-call score of the fitted dose curve at least 0.9, where 1 is the maximum; inactive = score below 0.9;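 note: cortisol secreted into medium quantified by LC-MS/MS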). The settings on record: actives raise or lower the signal. A digest of the protocol:
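H295R human adrenal cells were prestimulated 48 h with 10 uM forskolin, then exposed 48 h to test chemical (0.1% DMSO final). Medium cortisol was quantified by HPLC-MS/MS after MTBE extraction; bidirectional fitting relative to DMSO baseline.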

The nature of assay [10]: CEETOX_H295R_DOC: CeeTox H295R High-throughput Steroidogenesis Assay for DOC (AID 2283439; active = hit-call score of the fitted dose curve at least 0.9, where 1 is the maximum; inactive = score below 0.9). The following applies: actives raise or lower the signal. In outline: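 H295R adrenal cells prestimulated 48 h with 10 uM forskolin, then exposed 48 h to test chemical (0.1% DMSO final). Medium 11-deoxycorticosterone extracted with MTBE, quantified by HPLC-MS/MS; bidirectional fit versus DMSO baseline; MTT viability in same wells.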

The nature of assay [11]: CEETOX_H295R_PROG: CeeTox H295R High-throughput Steroidogenesis Assay for Progesterone (PROG) (AID 2283442; active = hit-call score of the fitted dose curve at least 0.9, where 1 is the maximum; inactive = score below 0.9;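 for AC50: human H295R adrenal cells primed with 10 µM forskolin before dosing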). The following applies: actives raise or lower the signal. In outline: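 Measured analyte is progesterone secreted by H295R cells at 48 h of chemical treatment, following 10 uM forskolin priming. Quantitation used HPLC-MS/MS against a 7-point standard curve; cytotoxicity was checked by MTT absorbance.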

Read-out in assay [12]: Tumor necrosis factor receptor superfamily member 6 (Homo sapiens) (UniProt P25445)
In words: LTEA_HepaRG_FAS: Life Technologies and Expression Analysis (LTEA) Assay for Fas cell surface death receptor (FAS) using HepaRG (AID 2283447; active = hit-call score of the fitted dose curve at least 0.9, where 1 is the maximum; inactive = score below 0.9). The following applies: mRNA level, 48 h; actives raise or lower the signal. A digest of the protocol:
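Differentiated HepaRG cells in serum-free induction medium were exposed 48 h to 8 half-log concentrations up to 100 uM in 0.5% DMSO, in duplicate. FAS mRNA was measured by qRT-PCR normalised to ACTB, GAPDH and POLR2A; bidirectional fit versus DMSO.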

Assay [13] addresses Peroxisome proliferator-activated receptor gamma (Homo sapiens) (UniProt P37231). Put plainly: OT_PPARg_PPARgSRC1_0480: Odyssey Thera (OT) 8-hour Protein-Complementation Assay for Peroxisome Proliferator-activated Receptor Gamma / SRC-1 Co-activator (AID 2283387).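 Note: nuclear to cytoplasmic split Venus YFP fluorescence ratio reporting PPARg SRC-1 interaction.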 In outline:
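HEK293T transiently transfected with PPARg and SRC-1 fused to Venus YFP fragments, compounds 8 h at 37C. Fixed, Draq5-stained cells imaged; nuclear/cytoplasmic 488 nm fluorescence ratio over at least 350 cells per image; gain fitted versus DMSO.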

The target of assay [14] is Estrogen receptor (Homo sapiens) (UniProt P03372). Put plainly: OT_ERa_GFPERaERE_0480: Odyssey Thera (OT) 8-hour HeLa Transcription Induction Assay for Estrogen Receptor (AID 2283381; active = hit-call score of the fitted dose curve at least 0.9, where 1 is the maximum; inactive = score below 0.9). A digest of the protocol: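 HeLa cells dosed with compound and imaged by fluorescence microscopy at 8 h; GFP induction from an ERE reporter quantified by high-content image analysis and fitted as gain of signal against DMSO baseline.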

The target is the same in assay [15]. In words: OT_ERa_GFPERaERE_0120: Odyssey Thera (OT) 2-hour HeLa Transcription Induction Assay for Estrogen Receptor (AID 2283382). In outline: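 HeLa cells were dosed with test chemical and read 2 hours later for GFP-ERα/ERE-linked fluorescent protein induction by fluorescence microscopy. Gain-of-signal was fitted relative to DMSO baseline, quantified by high content image analysis.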

The target in assay [16] is Peroxisome proliferator-activated receptor gamma (Homo sapiens) (UniProt P37231). Put plainly: OT_PPARg_PPARgSRC1_1440: Odyssey Thera (OT) 24-hour Protein-Complementation Assay for Peroxisome Proliferator-activated Receptor Gamma/ SRC-1 Co-activator (AID 2283388). In outline: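 Cells carrying the PPARg/SRC-1 fragment-complementation reporter receive compound for 24 hours, are fixed and counterstained with Draq5, then imaged. Increased nuclear relative to cytoplasmic YFP fluorescence above DMSO baseline indicates binding activity.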

Records with an inconclusive call do not appear. Some structures have more than one record in an assay (separate samples or runs), and their calls can disagree. The source made the active and inactive calls. Rule for the calls, unless noted: active = hit-call score of the fitted dose curve at least 0.9, where 1 is the maximum; inconclusive = response in the unintended direction; inactive = score below 0.9.

Sequence of Bile acid receptor (Homo sapiens) (Q96RI1 whole entry, looked up, the tested form may be a part): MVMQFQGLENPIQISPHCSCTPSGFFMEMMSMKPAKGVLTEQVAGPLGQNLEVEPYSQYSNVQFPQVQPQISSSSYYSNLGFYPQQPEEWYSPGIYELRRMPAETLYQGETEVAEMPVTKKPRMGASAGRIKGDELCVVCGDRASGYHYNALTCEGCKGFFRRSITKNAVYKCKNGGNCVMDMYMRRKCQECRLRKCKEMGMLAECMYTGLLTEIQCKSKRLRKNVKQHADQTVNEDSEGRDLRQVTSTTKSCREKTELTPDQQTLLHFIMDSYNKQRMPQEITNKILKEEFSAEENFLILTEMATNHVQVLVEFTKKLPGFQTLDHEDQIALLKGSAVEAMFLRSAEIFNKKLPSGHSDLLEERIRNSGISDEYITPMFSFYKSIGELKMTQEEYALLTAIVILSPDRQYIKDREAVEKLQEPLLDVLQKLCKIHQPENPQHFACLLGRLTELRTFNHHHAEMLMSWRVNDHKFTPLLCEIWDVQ
Sequence of Estrogen receptor beta (Homo sapiens) (Q92731 whole entry, looked up, the tested form may be a part): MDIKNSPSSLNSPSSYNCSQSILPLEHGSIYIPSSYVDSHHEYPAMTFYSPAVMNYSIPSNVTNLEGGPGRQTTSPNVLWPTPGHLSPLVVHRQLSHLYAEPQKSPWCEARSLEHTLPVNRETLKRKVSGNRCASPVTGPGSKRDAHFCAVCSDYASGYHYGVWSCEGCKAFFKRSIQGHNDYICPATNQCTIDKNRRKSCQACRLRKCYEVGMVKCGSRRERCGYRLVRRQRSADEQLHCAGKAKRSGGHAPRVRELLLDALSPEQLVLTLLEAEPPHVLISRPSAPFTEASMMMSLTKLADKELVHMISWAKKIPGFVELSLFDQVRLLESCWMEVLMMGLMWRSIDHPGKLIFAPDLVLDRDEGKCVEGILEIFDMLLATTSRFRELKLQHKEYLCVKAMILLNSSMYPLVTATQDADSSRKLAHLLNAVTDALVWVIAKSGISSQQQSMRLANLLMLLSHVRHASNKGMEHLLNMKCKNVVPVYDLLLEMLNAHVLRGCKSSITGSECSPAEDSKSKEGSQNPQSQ
Sequence of Retinoic acid receptor RXR-alpha (Homo sapiens) (P19793 whole entry, looked up, the tested form may be a part): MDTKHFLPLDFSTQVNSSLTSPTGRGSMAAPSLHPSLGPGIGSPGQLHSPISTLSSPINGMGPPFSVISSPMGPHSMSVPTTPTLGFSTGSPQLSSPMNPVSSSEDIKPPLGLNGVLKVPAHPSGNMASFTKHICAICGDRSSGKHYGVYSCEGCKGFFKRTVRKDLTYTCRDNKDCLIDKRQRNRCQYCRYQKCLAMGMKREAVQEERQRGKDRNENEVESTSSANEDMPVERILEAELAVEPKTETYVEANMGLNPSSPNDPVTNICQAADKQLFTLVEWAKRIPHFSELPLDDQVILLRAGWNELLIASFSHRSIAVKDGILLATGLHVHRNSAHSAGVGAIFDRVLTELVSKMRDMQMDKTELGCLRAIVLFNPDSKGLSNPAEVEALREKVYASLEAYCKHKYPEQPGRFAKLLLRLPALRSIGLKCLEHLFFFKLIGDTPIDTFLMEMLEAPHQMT
Sequence of Peroxisome proliferator-activated receptor gamma (Homo sapiens) (P37231 whole entry, looked up, the tested form may be a part): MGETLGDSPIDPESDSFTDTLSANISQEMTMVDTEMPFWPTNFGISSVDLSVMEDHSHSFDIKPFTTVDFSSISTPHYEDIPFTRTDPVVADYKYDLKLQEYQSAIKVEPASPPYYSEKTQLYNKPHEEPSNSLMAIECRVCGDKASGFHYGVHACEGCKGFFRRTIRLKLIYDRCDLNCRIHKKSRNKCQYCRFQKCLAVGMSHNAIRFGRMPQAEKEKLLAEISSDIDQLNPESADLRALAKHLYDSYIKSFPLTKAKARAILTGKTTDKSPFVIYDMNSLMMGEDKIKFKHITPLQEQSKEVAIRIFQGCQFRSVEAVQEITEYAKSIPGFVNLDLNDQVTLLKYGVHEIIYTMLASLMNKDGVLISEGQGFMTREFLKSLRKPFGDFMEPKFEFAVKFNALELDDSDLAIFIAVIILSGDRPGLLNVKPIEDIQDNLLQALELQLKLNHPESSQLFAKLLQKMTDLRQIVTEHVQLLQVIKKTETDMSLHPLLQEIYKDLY
Sequence of Estrogen receptor (Homo sapiens) (P03372 whole entry, looked up): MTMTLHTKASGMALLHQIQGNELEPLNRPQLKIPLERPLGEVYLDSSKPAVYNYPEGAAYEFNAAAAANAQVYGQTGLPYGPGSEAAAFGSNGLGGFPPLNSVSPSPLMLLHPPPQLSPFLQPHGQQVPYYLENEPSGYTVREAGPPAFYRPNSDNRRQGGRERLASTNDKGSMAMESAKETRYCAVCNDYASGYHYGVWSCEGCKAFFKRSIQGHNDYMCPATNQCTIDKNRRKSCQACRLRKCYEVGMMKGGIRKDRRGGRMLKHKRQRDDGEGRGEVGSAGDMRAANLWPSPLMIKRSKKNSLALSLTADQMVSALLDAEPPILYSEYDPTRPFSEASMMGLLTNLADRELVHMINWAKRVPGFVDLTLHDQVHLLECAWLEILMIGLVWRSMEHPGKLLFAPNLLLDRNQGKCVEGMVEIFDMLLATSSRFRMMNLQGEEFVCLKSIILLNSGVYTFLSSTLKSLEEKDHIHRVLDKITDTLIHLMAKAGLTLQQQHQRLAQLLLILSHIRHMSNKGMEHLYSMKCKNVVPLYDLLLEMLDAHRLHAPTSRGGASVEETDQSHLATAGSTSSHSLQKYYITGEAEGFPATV

In the case of `CSc1nnc(C(C)(C)C)c(=O)n1N`, the molecule was classed as inactive in assay [1], in [2], in [3], in assay [4], in assay [5] and in assay [6]. Moreover, the result in assay [7], in assay [8], in assay [9], in assay [10], in assay [11] and in [12] was inactive.
As for `CC(Oc1cccc(Cl)c1)C(=O)O` (configuration not stated), the outcome in assay [1], in [2], in assay [3], in assay [5], in [13] and in assay [12] was inactive.
For `CC[C@H](C)[C@H]1O[C@]2(C=C[C@@H]1C)C[C@@H]1C[C@@H](C/C=C(\C)[C@@H](O[C@H]3C[C@H](OC)[C@@H](O[C@H]4C[C@H](OC)[C@@H](NC)[C@H](C)O4)[C@H](C)O3)[C@@H](C)/C=C/C=C3\CO[C@@H]4[C@H](O)C(C)=C[C@@H](C(=O)O1)[C@]34O)O2`, the AC50 (as a rule, the concentration giving half of the maximal activity seen) in assay [14] was 17.9 µM (active). The molecule was classed as inactive in assay [15], in assay [5], in [13] and in assay [12].
With `CN(C)[C@@H]1C(=O)C(C(N)=O)=C(O)[C@@]2(O)C(=O)C3=C(O)c4c(O)cccc4[C@@](C)(O)[C@H]3[C@H](O)[C@@H]12`, the concentration at half-maximal activity (AC50) in assay [5] was 23.7 µM (active). Also, the call in assay [5], in assay [13], in [16] and in assay [12] was inactive.
`CCCOCC(=Nc1ccc(Cl)cc1C(F)(F)F)n1ccnc1`: the outcome in [1], in assay [13], in [16], in assay [6], in assay [8] and in [12] was inactive. For the same molecule, the concentration at half-maximal activity (AC50) in assay [3] was 11.2 µM (active); in [7] it was 0.377 µM (active); in assay [9] it was 0.105 µM (active); in [10] it was 0.165 µM (active); in [11] it was 0.336 µM (active).
On to `COc1cc(OC)nc(Sc2cccc(Cl)c2C(=O)O)n1`, for which the molecule was classed as inactive in assay [5], in assay [13] and in [12].
For `CCc1cccc(C)c1N(C(=O)CCl)C(C)COC` (configuration not stated), the molecule was classed as inactive in assay [1], in assay [4], in assay [5], in assay [13], in assay [16] and in [7]. In addition, the molecule was classed as inactive in assay [11] and in assay [12].
Regarding `CC(=NC#N)N(C)Cc1ccc(Cl)nc1`, the outcome in assay [1], in assay [5], in [13] and in [12] was inactive.
`N#CSCSC#N`: the result in assay [1], in [13] and in assay [12] was inactive. Further, in assay [2], the AC50 was 11.4 µM (active).
As for `O=[N+]([O-])c1cc(C(F)(F)F)c(Cl)c([N+](=O)[O-])c1Nc1ncc(C(F)(F)F)cc1Cl`, the half-maximal activity concentration (AC50) in assay [14] was 17.9 µM (active); in assay [15], 77.7 µM (active); in [5], 0.641 µM (active). Further, the molecule was classed as inactive in [13] and in assay [12].
Take `CC(C1CC1)C(O)(Cn1cncn1)c1ccc(Cl)cc1` (configuration not stated): the figures for the half-maximal activity concentration (AC50) in [1], in assay [7] and in assay [11] were 31.1 µM (active), 4.38 µM (active) and 2.23 µM (active), respectively. In addition, the molecule was called inactive in [4], in assay [13], in assay [16] and in [12].
For `CN(C)NC(=O)CCC(=O)O`, the concentration at half-maximal activity (AC50) in assay [1] was 16.8 µM (active). Also, the call in assay [4], in [5], in assay [13], in assay [7], in assay [11] and in assay [12] was inactive.
With `C#CC(C)(C)NC(=O)c1cc(Cl)cc(Cl)c1`, the outcome in assay [4], in assay [8], in assay [9] and in assay [12] was inactive. Moreover, the concentration at half-maximal activity (AC50) in [6] was 19.1 µM (active); in [7], 13.4 µM (active); in assay [10], 7.45 µM (active); in assay [11], 10.4 µM (active).
On to `CNC(=O)Oc1cccc2c1OC(C)(C)O2`, for which the result in assay [14], in assay [15], in assay [3], in [13], in assay [16] and in assay [6] was inactive. Further, the call in assay [7], in assay [8], in assay [9], in [10] and in assay [12] was inactive. Besides, the half-maximal activity concentration (AC50) in assay [11] was 4.74 µM (active).
Regarding `CC1=NNC(=O)N(/N=C/c2cccnc2)C1`, the outcome in assay [1], in assay [5], in assay [13], in assay [16] and in assay [12] was inactive.
With `CNC(=O)ON=C(C)SC`, the result in [1], in assay [4], in [5], in [13], in assay [6] and in assay [7] was inactive. For the same molecule, the molecule was called inactive in [8], in assay [9], in assay [10], in [11] and in [12].
For `O=C(O)c1cc(Oc2ccc(C(F)(F)F)cc2Cl)ccc1[N+](=O)[O-]`, the molecule was called inactive in assay [1], in [13], in [6], in assay [7], in assay [8] and in assay [9]. For the same molecule, the molecule was called inactive in [10], in [11] and in [12].
As for `COP(=O)(NC(C)=O)SC` (configuration not stated), the molecule was classed as inactive in [1], in assay [4], in assay [5], in assay [13], in assay [6] and in assay [8]. In addition, the outcome in [9], in assay [10], in [11] and in assay [12] was inactive.
